This is part of a sample that, as a whole, favours compounds with a hit. Of some 83,000 tested, about 20% had one in any assay.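 Single-concentration screen, 48 h exposure, 96-well plates. Endpoint: percent growth. Below 10 = active.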 A number with no mark means an inactive call. Active and inactive are the calls of the source.
system: UACC-62 melanoma; assay: NCI-60 one-dose screen, 48 h (100 = growth as untreated, 0 = no growth, -100 = all killed); details: 10 µM unless noted
Protocol: Growth inhibition of the UACC-62 human tumor cell line is measured as a screen for anti-cancer activity. Cells are grown in 96 well plates and exposed to the test compound for 48 hours. Compounds are tested at a single concentration, which is 10^-5 M for most compounds. The reported endpoint is percent growth (GI% or GIPRCNT), where numbers from 0 - 100% represent growth inhibition, and numbers from -100% - 0 represent cell death. For example, a value of 40 represents 60% growth inhibition. A value of 0 means no net growth occurred over the course of the experiment. A value of -40 indicates 40% of cells at the beginning of the experiment died by the end of the experiment. A value of -100 means all cells are dead at the end of the experiment.
NCI-60 Human Tumor Cell Lines Screen was performed using the standard one-dose NCI protocol, which is described in more detail at https://dtp.cancer.gov/discovery_development/nci-60/default.htm.
Compounds with GIPRCNT values below 10 were considered active. Activity score was based on GIPRCNT using the following formula: […]
Score is 0 for GIPRCNT values of 100 or above, 50 for GIPRCNT values of 0, and 100 for GIPRCNT values of -100.

Compound	growth
NC(N)=Nc1ccc(Nc2cccc(Nc3ccc(Cl)c(C(F)(F)F)c3)c2)cn1	24.5%
Cn1ccnc1C(=O)/C=C/c1ccc(CNC(=O)c2ccc(Cl)cc2)cc1	5.76% (active)
NC(=O)c1cccc(C#CCNC[C@H]2C[C@@H](n3ccc4c(Cl)ncnc43)[C@H](O)[C@@H]2O)c1	96.1%
C/C(=N\O)[C@H]1C[C@]23CC[C@]4(C)[C@H](CC[C@@H]5[C@@]6(C)CC/C(=N/O)C(C)(C)[C@@H]6CC[C@]54C)[C@H]2[C@H](C)C1(C)OC3	89.7%
CCc1cccc2c3c(sc12)C(c1ccc(Cl)cc1)C(C#N)=C(/N=C/c1ccc(Cl)cc1)O3 (stereo not given)	10.7%
CCn1c(SCC(=O)Nc2cccc(C(=O)/C=C/c3cc(OC)c(OC)c(OC)c3)c2)nc2ccccc2c1=O	41.2%
N#Cc1cnc2ccc(-c3cnc4[nH]ncc4c3)cc2c1N1CCc2cc(F)c(Cl)cc21	-18.5% (active)
ClC(Cl)c1nc(-c2ccco2)n2nc(-c3ccccc3)cc2n1	40.7%
CC(=O)c1ccc(Nc2nc(SCC(C)C)nc(-c3ccccc3)c2C#N)cc1	75.3%
CN(C)CCNC(=O)c1ccc(-c2nc3ccc4[nH]ncc4c3c3c2CCC3)cc1	15.8%
NC(N)=Nc1ccc(Oc2cccc(NC(N)=Nc3ccc(I)cc3F)c2)cn1	63%
N/C(=N\C(N)=N\c1nc2ccccc2s1)c1cccc(F)c1	89.1% [5 µM]
CCC(NC(c1cc2cccc3ccc4cccc1c4c32)c1nnnn1C(C)(C)C)C1CCCCC1 (stereo not given)	49.6%
COc1cc2oc(-c3cccc(C(=O)N[C@@H](CC(C)C)C(=O)OC(C)(C)C)c3)cc(=O)c2c(OC)c1OC	51.6%
O=C1CCCc2nc(Nc3ccc(S(=O)(=O)Nc4ccc([N+](=O)[O-])cc4)cc3)ncc21	90.3%
CCC1=Cc2cc(OC)ccc2OC12C=Cc1cc(OC)ccc1O2 (stereo not given)	4.11% (active)
Cc1cc(C)c(N2C(=O)CC(Nc3ccc(Cl)cc3Cl)C2=O)c(C)c1 (stereo not given)	91.4%
COc1cc(/C=C/C(=O)c2ccc(NC(=O)CSc3nnc(-c4ccc(-c5nc6ccc(Cl)cc6[nH]5)cc4)o3)cc2)cc(OC)c1OC	74.2%
C#Cc1nc(C(C)=O)cs1	94.3%
O=C1[C@H]2Cc3c([nH]c4ccccc34)[C@@H](c3ccc(Br)cc3)N2C(=O)CN1C1CCN(CC2CCCCC2)CC1	42.3%

Compound	growth
CNC(=O)c1cc(Oc2ccc3nc(NC(=O)c4ccc(N5CCOCC5)c(C(F)(F)F)c4)sc3c2)ccn1	47.7%
NC/C(=C/F)COc1ccc2nc(NCc3cccnc3)oc2c1	101%
CCCSc1nc(Nc2ccc(/C(C)=N\NC(N)=S)cc2)c(C#N)c(-c2ccccc2)n1	97.1%
O=C(CSc1nnc(-c2ccc3nc(-c4ccccc4)[nH]c3c2)o1)Nc1ccc(C(=O)/C=C/c2ccccc2)cc1	97.1%
COc1cc(/C=N/NC(=O)c2cn(C3CC3)c3c(OC)c(N4CC5CCCNC5C4)c(F)cc3c2=O)ccc1O (stereo not given)	91.5%
NS(=O)(=O)c1ccc(Nc2nc(SCc3ccccc3)nc3ccccc23)cc1	70%
CC1=NC2=NC(=O)/C(=C3/N=C(C)C=C(c4ccccc4)N3N)NN2C(c2ccccc2)=C1	88.7%
C#CCn1cccc1CNc1ccc(OC)cc1	-91.7% (active)
COc1cc(-c2nc(SC(C)C)n(C(C)C)c(=O)c2C#N)ccc1OCc1ccccc1	90.4%
Nc1nc(-c2cccc([N+](=O)[O-])c2)c(N=Nc2cccc([N+](=O)[O-])c2)s1	54.7%
O=C(CSc1nc2ccccc2c(=O)n1-c1ccccc1)Nc1cccc(C(=O)/C=C/c2ccccc2)c1	88.7%
COc1c(N2CC3CCCNC3C2)c(F)cc2c(=O)c(C(=O)N/N=C/c3ccc(Br)cc3)cn(C3CC3)c12 (stereo not given)	43%
COc1cc(OC)c(/C=C/S(=O)(=O)Cc2ccc(OC)c(NCC(=O)NO)c2)c(OC)c1	12.4%
N#Cc1c(NC(=O)c2cccc(C(F)(F)F)c2F)sc2c1CCC(=O)C2	-56.6% (active)
CC(O)c1cc2ccccc2c(=O)o1 (stereo not given)	97.9%
Cc1occc1-c1nc2s/c(=C/c3ccc(-c4cc(C(F)(F)F)ccc4Cl)o3)c(=O)n2n1	93.8%
CCO/C=N/C1=C(C#N)C(c2ccc(Cl)cc2)c2sc3c(C)cccc3c2O1 (stereo not given)	9.19% (active)
N#Cc1cnc2ccc(-c3cnc(N)nc3)cc2c1N1CCc2cc(F)c(Cl)cc21	-17.2% (active)
CCOC(=O)c1c(NC(=O)c2ccccc2C(F)(F)F)sc2c1CCC(=O)C2	13%
CCn1c(SCC(=O)Nc2cccc(C(=O)/C=C/c3ccc(Br)cc3)c2)nc2ccccc2c1=O	73.9%
